Laboratory results taken from the supplement of paper PMC11732987, “Enantioselective OTUD7B fragment discovery through chemoproteomics screening and high-throughput optimisation” (Communications Chemistry, 2025).

What was measured:
Experiment in all cases: log2 ratio of Biotin-Ahx-Ub-VS probe labelling (fragment/DMSO); higher = less target engagement (more negative = stronger competition), active = hit call of the paper (q ≤ 0.05, log2 ratio ≤ -1)
Details in all cases: compound concentration: 200 uM; treatment time: 3 h
[1] = molecular target: T1, USP42 (UniProt Q9H9J4)
T1 sequence (whole entry): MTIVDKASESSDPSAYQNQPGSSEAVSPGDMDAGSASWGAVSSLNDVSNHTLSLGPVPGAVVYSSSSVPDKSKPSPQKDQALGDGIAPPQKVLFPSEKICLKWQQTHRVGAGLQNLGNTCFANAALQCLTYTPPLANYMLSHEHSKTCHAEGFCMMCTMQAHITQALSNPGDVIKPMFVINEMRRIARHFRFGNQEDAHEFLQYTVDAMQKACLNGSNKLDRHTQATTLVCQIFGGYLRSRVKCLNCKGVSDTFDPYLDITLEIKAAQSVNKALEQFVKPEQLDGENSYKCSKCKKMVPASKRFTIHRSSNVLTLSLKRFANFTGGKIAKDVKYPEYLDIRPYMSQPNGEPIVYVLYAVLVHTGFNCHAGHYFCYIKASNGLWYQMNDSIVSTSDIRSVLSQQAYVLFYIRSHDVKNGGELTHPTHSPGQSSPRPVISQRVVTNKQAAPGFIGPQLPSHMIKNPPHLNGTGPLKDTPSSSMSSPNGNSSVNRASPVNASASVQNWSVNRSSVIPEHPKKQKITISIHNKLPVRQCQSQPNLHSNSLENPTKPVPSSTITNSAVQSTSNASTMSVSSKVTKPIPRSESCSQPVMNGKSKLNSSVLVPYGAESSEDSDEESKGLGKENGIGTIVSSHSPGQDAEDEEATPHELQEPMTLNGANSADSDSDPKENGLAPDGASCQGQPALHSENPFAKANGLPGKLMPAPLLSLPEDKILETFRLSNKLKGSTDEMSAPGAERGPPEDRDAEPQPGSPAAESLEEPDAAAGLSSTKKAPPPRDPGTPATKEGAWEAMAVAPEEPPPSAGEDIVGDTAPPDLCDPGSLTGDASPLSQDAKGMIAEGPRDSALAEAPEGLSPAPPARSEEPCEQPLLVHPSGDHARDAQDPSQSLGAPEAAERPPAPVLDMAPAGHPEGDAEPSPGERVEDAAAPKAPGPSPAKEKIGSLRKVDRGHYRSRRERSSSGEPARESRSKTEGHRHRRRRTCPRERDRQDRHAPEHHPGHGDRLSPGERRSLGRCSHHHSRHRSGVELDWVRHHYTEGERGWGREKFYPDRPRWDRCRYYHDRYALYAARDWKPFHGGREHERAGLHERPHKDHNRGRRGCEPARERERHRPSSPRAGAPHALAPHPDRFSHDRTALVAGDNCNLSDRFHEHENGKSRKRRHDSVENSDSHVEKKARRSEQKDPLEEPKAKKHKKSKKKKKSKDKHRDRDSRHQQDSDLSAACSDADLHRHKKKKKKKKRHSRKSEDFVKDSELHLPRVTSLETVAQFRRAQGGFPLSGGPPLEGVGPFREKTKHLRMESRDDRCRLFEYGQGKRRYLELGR
Outline: (§1)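 Labelling with Biotin-Ahx-Ub-VS (0.5 µM final, 1 h) followed a 3 h triplicate treatment of HEK293T lysate (495 µg per sample, Tris/CHAPS/IGEPAL buffer with protease inhibitors) with fragment at 200 µM or vehicle. Labelled DUBs were NeutrAvidin-enriched, digested with LysC and trypsin, and run by diaPASEF LC-MS/MS. The values, average log2 fragment/vehicle ratios by unpaired t-test, come from global-median-normalised Spectronaut label-free quantities. Proteins with ≥2 unique peptides were used.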

[2] = molecular target: USP46 (UniProt P62068)
Outline: as §1

[3] = molecular target: T2, USP47 (UniProt Q96K76)
T2 sequence (whole entry): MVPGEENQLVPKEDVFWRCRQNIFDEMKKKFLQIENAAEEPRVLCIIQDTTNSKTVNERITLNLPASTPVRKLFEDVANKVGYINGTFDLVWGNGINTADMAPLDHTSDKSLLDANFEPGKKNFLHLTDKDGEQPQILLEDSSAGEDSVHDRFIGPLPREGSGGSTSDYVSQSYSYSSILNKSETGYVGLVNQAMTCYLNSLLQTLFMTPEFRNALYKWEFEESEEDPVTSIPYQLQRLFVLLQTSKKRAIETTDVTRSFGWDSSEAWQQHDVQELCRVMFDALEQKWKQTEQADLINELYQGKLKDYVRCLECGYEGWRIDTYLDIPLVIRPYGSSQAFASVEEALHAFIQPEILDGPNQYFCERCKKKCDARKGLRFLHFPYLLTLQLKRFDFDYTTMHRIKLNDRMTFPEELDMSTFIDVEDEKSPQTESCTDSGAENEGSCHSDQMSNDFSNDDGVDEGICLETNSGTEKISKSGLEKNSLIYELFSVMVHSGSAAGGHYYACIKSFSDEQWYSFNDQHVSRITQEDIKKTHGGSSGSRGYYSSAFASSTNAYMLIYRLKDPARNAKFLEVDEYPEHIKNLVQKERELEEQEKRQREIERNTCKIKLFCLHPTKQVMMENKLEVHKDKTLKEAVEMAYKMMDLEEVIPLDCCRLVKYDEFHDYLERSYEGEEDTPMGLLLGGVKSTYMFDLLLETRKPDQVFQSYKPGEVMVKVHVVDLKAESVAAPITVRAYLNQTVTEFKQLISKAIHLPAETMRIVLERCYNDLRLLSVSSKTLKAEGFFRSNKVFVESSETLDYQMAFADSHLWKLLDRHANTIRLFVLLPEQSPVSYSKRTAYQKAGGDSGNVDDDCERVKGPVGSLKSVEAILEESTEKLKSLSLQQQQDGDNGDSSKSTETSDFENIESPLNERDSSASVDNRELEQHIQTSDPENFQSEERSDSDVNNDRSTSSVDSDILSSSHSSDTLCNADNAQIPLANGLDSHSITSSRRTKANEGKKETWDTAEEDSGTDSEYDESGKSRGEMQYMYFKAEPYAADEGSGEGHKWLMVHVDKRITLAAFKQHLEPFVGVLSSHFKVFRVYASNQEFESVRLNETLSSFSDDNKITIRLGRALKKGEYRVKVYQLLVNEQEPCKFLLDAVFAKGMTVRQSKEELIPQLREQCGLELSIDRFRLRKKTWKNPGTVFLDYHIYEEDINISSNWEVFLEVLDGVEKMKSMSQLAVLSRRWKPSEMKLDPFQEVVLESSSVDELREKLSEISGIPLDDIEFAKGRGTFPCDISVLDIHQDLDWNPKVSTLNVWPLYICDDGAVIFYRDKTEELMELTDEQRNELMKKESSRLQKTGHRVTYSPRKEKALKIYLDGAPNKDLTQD
Outline: as §1

[4] = molecular target: T3, USP48 (UniProt Q86UV5)
T3 sequence (whole entry): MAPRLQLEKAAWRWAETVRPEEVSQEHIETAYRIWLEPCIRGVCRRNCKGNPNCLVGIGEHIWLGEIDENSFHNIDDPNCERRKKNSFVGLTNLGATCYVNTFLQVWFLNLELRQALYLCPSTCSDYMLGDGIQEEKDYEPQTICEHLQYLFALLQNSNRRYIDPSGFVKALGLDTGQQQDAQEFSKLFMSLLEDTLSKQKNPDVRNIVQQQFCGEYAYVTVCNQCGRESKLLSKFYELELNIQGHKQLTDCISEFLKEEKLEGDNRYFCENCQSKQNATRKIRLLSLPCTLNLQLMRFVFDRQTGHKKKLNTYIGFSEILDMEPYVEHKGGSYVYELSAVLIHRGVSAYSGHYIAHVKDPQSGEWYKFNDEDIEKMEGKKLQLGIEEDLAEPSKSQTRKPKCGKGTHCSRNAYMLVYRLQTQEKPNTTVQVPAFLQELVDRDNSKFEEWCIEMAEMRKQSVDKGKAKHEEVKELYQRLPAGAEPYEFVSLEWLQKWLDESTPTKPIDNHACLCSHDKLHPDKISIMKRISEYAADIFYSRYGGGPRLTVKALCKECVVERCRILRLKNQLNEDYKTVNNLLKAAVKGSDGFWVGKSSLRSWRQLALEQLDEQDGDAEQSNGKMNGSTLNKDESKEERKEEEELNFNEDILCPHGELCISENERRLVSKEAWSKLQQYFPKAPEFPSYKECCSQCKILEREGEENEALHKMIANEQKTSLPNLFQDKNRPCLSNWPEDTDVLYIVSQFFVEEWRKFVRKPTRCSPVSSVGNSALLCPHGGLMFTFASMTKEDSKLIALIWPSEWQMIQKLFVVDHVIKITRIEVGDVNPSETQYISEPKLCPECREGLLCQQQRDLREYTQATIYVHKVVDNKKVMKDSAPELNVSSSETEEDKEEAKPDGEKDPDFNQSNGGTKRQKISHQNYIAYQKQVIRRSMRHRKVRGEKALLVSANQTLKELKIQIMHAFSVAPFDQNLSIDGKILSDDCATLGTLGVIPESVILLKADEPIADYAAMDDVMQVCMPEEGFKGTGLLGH
Outline: as §1

[5] = molecular target: T4, USP5 (UniProt P45974)
T4 sequence (whole entry): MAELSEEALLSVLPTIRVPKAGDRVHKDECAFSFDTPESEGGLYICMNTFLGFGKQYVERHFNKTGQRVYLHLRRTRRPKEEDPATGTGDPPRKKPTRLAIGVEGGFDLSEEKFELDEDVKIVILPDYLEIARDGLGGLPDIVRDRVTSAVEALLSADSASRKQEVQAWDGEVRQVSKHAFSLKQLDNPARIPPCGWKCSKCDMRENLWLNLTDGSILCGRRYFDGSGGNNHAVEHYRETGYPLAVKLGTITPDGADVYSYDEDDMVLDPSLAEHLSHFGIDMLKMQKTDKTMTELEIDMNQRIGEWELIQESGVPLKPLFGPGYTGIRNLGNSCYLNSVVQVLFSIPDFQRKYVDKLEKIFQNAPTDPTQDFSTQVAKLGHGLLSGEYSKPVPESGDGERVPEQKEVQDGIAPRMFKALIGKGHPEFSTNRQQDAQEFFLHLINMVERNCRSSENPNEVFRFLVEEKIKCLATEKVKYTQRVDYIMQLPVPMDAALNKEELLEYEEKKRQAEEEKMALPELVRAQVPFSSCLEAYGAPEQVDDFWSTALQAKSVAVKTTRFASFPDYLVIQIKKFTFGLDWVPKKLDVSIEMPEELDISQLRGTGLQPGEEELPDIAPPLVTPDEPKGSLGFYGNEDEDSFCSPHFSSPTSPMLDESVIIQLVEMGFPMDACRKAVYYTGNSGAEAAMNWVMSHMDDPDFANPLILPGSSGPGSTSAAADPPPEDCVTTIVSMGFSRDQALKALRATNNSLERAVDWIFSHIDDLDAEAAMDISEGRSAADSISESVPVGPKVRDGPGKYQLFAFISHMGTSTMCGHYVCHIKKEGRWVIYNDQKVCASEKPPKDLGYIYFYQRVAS
Outline: as §1

[6] = molecular target: USP54 (UniProt Q70EL1)
Outline: as §1

[7] = molecular target: USP7 (UniProt Q93009)
Outline: as §1

[8] = molecular target: T5, USP8 (UniProt P40818)
T5 sequence (whole entry): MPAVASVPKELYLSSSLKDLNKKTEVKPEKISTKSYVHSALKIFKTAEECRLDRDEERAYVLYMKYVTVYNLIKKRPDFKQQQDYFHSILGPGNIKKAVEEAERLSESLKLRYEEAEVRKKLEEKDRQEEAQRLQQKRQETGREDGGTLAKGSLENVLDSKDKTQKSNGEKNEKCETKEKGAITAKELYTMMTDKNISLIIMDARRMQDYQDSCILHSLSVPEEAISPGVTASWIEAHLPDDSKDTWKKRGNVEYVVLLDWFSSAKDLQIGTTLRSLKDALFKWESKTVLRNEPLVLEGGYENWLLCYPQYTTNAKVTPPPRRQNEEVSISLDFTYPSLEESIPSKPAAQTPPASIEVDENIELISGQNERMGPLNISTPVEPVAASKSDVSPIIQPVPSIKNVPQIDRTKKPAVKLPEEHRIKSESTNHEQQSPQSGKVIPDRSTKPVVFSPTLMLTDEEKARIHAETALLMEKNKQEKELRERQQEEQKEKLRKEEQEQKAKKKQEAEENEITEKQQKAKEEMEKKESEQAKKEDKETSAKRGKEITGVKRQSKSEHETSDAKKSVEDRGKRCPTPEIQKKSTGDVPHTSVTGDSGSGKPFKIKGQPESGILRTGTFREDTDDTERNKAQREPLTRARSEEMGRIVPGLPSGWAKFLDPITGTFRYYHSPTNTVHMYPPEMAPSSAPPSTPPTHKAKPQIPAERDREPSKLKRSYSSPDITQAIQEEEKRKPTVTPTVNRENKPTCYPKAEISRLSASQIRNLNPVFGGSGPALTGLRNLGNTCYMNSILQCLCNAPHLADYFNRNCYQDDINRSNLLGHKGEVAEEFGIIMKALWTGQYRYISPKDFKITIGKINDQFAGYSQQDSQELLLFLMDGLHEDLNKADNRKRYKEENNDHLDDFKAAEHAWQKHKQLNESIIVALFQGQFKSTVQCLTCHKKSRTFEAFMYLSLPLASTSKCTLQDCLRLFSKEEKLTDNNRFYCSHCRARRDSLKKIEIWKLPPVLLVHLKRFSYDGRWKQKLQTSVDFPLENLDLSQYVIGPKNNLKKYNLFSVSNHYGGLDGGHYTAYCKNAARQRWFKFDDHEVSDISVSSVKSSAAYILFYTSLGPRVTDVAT
Outline: as §1

[9] = molecular target: USP9X (UniProt Q93008)
Outline: as §1

[10] = molecular target: UniProt O00487
Outline: as §1

Measured: log2 ratio of Biotin-Ahx-Ub-VS probe labelling

Sequence of USP9X (Q93008 whole entry): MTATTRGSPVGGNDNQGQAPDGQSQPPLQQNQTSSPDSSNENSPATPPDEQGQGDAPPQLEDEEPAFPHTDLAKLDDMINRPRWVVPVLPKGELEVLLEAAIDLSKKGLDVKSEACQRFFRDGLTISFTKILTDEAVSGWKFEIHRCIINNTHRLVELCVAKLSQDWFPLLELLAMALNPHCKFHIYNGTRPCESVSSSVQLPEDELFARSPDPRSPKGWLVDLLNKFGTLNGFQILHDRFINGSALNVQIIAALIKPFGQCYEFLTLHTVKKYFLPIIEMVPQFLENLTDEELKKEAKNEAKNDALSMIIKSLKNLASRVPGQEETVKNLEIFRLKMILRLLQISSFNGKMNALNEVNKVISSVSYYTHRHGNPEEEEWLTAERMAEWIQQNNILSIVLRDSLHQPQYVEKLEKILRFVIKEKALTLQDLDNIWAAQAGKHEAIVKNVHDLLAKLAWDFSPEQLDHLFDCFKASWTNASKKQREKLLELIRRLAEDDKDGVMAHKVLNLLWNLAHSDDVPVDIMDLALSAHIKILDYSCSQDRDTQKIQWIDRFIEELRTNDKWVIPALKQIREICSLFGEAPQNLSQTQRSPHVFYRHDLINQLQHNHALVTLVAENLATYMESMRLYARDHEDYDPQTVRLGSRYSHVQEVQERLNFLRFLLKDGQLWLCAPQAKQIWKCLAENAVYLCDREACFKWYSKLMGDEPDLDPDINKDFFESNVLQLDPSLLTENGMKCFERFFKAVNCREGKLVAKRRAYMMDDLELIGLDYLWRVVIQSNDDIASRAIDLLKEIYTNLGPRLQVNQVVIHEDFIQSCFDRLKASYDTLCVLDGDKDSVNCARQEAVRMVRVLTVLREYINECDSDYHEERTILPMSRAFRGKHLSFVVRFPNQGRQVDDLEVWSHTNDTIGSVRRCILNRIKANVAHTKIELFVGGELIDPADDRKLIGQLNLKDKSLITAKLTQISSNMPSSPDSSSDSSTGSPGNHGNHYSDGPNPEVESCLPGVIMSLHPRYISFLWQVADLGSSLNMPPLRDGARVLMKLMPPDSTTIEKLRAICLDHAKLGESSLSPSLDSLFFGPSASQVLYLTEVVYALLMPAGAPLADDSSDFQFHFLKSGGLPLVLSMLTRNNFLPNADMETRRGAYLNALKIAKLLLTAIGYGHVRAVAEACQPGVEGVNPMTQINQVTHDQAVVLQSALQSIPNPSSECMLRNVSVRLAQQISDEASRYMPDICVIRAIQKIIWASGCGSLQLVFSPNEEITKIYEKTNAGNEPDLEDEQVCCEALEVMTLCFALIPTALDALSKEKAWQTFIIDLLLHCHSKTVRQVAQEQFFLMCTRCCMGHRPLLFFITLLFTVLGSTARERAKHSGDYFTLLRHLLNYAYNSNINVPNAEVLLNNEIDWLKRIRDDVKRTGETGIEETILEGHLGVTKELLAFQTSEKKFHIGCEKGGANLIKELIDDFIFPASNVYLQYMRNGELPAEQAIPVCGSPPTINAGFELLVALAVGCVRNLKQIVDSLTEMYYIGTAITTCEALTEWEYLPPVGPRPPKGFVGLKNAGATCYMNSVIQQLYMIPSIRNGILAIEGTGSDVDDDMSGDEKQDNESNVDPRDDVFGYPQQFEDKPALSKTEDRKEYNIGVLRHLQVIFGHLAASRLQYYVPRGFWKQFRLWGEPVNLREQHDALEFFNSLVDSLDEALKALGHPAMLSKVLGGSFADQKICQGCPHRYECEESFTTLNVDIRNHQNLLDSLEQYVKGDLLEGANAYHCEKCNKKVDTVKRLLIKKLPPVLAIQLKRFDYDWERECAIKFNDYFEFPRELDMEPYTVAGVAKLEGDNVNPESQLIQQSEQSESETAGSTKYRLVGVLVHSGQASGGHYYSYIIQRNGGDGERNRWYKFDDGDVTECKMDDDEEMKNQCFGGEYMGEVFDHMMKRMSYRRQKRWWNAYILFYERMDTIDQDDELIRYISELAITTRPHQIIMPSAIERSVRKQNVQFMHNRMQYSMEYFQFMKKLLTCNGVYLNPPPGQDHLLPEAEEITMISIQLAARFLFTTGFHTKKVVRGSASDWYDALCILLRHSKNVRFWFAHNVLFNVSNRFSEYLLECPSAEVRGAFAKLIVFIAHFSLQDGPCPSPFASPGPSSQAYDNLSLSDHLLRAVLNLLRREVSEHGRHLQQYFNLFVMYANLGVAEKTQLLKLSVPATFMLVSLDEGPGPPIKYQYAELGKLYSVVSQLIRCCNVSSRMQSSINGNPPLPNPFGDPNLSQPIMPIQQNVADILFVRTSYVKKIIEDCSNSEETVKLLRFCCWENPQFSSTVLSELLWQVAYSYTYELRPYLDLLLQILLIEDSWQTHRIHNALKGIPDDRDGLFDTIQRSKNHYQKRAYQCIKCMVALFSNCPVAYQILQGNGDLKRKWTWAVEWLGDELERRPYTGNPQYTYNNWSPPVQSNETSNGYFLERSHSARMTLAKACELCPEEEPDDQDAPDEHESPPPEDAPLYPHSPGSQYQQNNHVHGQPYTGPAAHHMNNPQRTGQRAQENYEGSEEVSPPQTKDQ
Sequence of USP46 (P62068 whole entry): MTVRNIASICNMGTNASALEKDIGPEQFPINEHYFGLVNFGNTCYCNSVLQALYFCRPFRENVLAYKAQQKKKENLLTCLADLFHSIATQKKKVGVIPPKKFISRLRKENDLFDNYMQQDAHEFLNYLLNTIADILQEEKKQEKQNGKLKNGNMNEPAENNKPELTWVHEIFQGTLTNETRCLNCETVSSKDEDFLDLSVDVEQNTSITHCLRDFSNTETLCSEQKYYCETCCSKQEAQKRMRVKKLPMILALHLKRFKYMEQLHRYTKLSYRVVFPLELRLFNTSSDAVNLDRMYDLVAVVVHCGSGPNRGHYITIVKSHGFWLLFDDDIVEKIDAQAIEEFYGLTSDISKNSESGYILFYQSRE
Sequence of UniProt O00487 (O00487 whole entry): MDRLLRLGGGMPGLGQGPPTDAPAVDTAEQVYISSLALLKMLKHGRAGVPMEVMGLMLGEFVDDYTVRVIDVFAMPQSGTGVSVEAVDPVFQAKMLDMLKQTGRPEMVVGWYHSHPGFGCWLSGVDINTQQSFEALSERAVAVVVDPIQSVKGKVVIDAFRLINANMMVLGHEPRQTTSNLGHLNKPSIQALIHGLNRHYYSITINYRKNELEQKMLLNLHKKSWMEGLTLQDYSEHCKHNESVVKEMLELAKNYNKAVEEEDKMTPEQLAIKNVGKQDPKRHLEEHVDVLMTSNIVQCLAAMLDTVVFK
Sequence of USP54 (Q70EL1 whole entry): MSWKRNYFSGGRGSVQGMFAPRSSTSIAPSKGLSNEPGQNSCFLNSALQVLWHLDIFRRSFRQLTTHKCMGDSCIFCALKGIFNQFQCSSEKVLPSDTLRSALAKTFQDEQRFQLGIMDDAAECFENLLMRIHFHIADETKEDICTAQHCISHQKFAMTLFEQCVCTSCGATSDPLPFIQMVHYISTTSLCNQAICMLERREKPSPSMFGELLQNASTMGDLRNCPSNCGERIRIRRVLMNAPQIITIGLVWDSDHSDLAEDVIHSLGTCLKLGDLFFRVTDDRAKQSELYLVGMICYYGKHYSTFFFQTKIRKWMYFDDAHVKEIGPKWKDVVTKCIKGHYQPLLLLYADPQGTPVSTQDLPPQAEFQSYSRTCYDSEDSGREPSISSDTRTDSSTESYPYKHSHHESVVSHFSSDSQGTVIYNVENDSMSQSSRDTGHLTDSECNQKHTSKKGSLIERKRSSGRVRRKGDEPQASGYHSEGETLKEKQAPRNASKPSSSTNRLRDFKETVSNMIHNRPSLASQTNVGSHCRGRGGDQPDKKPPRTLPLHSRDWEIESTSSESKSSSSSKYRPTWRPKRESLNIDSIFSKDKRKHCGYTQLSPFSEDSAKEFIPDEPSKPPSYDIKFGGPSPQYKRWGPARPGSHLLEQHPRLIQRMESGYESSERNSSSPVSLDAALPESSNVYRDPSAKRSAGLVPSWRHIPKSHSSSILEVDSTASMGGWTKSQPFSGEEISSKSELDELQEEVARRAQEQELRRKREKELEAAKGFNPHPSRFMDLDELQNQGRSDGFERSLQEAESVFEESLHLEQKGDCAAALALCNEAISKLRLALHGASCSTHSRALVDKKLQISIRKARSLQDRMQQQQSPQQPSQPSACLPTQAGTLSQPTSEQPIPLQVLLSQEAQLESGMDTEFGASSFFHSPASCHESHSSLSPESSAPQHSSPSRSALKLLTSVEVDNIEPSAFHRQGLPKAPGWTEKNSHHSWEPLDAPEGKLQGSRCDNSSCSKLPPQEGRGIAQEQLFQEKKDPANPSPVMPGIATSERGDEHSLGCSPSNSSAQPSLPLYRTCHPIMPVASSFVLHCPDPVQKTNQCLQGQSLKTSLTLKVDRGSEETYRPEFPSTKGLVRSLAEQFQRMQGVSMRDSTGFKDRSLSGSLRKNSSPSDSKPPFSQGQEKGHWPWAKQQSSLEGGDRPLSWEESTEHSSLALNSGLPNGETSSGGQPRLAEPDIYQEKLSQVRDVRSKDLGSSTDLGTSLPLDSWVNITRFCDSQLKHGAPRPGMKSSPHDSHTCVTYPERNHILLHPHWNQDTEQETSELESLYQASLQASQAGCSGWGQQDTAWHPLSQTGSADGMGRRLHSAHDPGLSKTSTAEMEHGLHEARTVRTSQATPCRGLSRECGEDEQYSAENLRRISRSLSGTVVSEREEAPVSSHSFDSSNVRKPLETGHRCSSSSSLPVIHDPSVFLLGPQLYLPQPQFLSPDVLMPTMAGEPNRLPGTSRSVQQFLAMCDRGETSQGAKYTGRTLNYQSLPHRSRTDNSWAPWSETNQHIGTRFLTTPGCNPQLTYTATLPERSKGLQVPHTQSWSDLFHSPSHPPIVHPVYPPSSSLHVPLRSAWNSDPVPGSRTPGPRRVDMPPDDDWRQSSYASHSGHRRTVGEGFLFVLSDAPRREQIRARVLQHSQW

Cc1ccc(N2CCC(NC(=O)CCl)C2=O)cc1 (stereo not given)
inactive: [1] -0.0605 | [2] 0.123 | [3] -0.186 | [4] 0.139 | [5] 0.412 | [6] 0.213 | [7] -0.0706 | [8] 0.0227 | [9] -0.0231 | [10] -0.129
